For twelve sequences, binding signal results are on record in PMC5700166.

Changes are numbered by the printed parent chain.

Test in all cases: protein-binding microarray (PBM); PBM: ~300 nM protein, 6 mM HEPES pH 7.8, 80 mM KCl, 0.5 mM EDTA, 0.5 mM EGTA, 6% glycerol, 35 ng/ul poly-dIdC, 1% milk, 1 h, room temperature; Ap Aiptasia and Nv Nematostella (sea anemones) / Co Capsaspora / Aq Amphimedon (sponge) / Dm Drosophila / Hu human; RHD is the Rel homology domain; high values mean tight binding
Holding throughout (conditions): dsDNA, one strand shown

One test has as its target T1, GST-Ap-NF-kB RHD (Exaiptasia pallida (Aiptasia), UniProt A0A913YAJ5 2-422).
T1 sequence: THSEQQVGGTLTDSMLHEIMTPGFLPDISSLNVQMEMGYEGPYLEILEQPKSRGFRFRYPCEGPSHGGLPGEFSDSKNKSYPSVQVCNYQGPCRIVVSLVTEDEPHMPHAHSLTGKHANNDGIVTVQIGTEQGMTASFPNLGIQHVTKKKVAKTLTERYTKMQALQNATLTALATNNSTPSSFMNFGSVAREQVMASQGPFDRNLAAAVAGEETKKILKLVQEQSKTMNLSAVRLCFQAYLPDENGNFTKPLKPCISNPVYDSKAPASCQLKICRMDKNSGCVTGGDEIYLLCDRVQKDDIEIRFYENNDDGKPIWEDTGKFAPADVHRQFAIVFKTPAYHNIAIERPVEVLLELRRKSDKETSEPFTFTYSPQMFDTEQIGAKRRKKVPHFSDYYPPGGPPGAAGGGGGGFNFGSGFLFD

The target of test [1] is T2, GST-Nv-NF-kB (Cys allele) (Nematostella vectensis, UniProt E5G601 2-411).
T2 sequence: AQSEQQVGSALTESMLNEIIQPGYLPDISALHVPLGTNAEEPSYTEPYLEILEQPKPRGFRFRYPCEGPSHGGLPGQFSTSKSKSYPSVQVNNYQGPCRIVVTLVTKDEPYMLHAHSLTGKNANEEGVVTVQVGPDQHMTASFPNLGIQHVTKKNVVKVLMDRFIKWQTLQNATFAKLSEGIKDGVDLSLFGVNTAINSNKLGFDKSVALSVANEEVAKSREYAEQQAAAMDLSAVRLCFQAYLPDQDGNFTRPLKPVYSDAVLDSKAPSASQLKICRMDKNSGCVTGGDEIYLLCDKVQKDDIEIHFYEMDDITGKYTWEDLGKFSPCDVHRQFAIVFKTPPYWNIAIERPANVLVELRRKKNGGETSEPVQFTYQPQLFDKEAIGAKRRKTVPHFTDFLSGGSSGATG

For test [2], the target named is T3, GST-Nv-NF-kB (Ser allele) (Nematostella vectensis, UniProt A7UNT2 2-411).
T3 sequence: T2 sequence with Q21R, C66S, S207N, E215Q, V217A, E225K, A268E, D399E

In another test the target is T4, GST-Co-NF-kB (Capsaspora owczarzaki, UniProt F1ARL5 200-546).
T4 sequence: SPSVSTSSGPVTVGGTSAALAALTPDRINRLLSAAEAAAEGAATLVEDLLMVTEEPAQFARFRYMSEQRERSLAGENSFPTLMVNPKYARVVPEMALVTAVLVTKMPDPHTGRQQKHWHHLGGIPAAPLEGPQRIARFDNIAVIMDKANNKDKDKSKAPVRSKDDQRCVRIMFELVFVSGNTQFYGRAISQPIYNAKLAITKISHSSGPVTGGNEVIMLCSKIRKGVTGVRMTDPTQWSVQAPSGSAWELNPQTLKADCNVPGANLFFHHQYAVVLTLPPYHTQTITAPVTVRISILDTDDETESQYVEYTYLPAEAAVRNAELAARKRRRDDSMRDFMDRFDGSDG

A further test addresses T5, GST-Dm-Relish (Drosophila melanogaster, UniProt Q94527 99-473).
T5 sequence: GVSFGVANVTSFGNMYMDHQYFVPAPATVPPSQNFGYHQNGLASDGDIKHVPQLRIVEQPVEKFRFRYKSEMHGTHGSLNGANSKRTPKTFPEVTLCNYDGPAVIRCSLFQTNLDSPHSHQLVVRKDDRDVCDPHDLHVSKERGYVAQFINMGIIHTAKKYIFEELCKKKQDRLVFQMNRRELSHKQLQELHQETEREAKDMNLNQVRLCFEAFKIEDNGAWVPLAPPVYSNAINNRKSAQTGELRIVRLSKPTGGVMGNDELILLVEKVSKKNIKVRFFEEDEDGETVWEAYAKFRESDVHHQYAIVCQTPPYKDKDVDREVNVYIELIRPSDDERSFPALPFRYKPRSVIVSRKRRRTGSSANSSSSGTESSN

A further test concerns the target T6, GST-Aq-NF-kB (Amphimedon queenslandica, UniProt A9Y5G7 2-389).
T6 sequence: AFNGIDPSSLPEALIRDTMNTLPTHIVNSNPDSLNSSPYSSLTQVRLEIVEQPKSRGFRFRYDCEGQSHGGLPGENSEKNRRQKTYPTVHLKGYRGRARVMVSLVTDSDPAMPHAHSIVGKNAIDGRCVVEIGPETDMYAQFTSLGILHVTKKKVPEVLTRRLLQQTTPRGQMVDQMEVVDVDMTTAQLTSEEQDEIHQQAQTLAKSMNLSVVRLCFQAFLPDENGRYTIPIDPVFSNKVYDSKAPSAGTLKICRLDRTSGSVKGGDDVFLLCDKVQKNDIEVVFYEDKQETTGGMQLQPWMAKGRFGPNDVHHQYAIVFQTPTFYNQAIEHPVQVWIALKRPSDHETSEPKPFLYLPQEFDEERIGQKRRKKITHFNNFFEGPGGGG

In another test the target is GST-Hu-p50 (Homo sapiens, UniProt P19838 7-356).
Chain of GST-Hu-p50 (P19838 7-356): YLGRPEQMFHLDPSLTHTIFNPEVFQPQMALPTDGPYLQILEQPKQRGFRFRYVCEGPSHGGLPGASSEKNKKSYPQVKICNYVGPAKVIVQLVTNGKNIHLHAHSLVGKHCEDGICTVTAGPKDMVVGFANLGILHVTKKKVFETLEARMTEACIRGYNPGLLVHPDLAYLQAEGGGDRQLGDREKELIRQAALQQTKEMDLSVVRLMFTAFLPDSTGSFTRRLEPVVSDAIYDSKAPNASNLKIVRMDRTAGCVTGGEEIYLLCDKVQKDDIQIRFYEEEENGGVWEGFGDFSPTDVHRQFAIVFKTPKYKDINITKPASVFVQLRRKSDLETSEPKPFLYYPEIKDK

As to “CCGATTAACATCAGTATTTCCCATGATGTTAATCGGGTCTTGATTCGCTTGACGCTGCTG”, the binding signal in the test with GST-Ap-NF-kB RHD came to 3.01 z-score; in test [1], 3.64 z-score; in test [2], 3.53 z-score; with GST-Co-NF-kB, 3.66 z-score; with GST-Dm-Relish, 5.01 z-score; in the test with GST-Aq-NF-kB, 3.73 z-score. For the same sequence, in the test with GST-Hu-p50, the binding signal stood at 2.64 z-score.

Turning to “CCGATTAACATCAATCCCCACATTGATGTTAATCGGGTCTTGATTCGCTTGACGCTGCTG”, the binding signal with GST-Ap-NF-kB RHD turned out to be 3.58 z-score; in test [1] it was 4.03 z-score; in test [2], 3.93 z-score; in the test with GST-Co-NF-kB it was 2.61 z-score; with GST-Dm-Relish it was 2.63 z-score; in the test with GST-Aq-NF-kB, 2.58 z-score. The same sequence showed a binding signal in the test with GST-Hu-p50 of 3.86 z-score.

“CCGATTAACATCAGACTTTCCCCTGATGTTAATCGGGTCTTGATTCGCTTGACGCTGCTG”: the binding signal is 6.18 z-score with GST-Ap-NF-kB RHD; 7.69 z-score in test [1]; 8.83 z-score in test [2]; 7.36 z-score in the test with GST-Co-NF-kB; 4.9 z-score with GST-Dm-Relish; 6.81 z-score in the test with GST-Aq-NF-kB. The binding signal with GST-Hu-p50 turned out to be 5.61 z-score.

Consider “CCGATTAACATCAAAAAAGCCCCTGATGTTAATCGGGTCTTGATTCGCTTGACGCTGCTG”, for which the binding signal in the test with GST-Ap-NF-kB RHD stood at 7.94 z-score; in test [1] it was 11.4 z-score; in test [2], 9.29 z-score; in the test with GST-Co-NF-kB it was 1.83 z-score; in the test with GST-Dm-Relish it was 9.41 z-score; with GST-Aq-NF-kB, 8.77 z-score. For the same sequence, in the test with GST-Hu-p50, the binding signal came out at 7.54 z-score.

For the sequence “CCGATTAACATCACCTTTTCCCCTGATGTTAATCGGGTCTTGATTCGCTTGACGCTGCTG”, the binding signal in the test with GST-Ap-NF-kB RHD worked out at 6.24 z-score; in test [1], 6.89 z-score; in test [2] it was 8.88 z-score; with GST-Co-NF-kB, 8.71 z-score; with GST-Dm-Relish, 2.77 z-score; with GST-Aq-NF-kB, 4.69 z-score. The sequence also had a binding signal with GST-Hu-p50 of 5.94 z-score.

Consider “CCGATTAACATCAAGGGGATTTATGATGTTAATCGGGTCTTGATTCGCTTGACGCTGCTG”, for which the binding signal in the test with GST-Ap-NF-kB RHD stood at 7.79 z-score; in test [1], 9.15 z-score; in test [2], 11.3 z-score; with GST-Co-NF-kB, 3.44 z-score; with GST-Dm-Relish, 8.3 z-score; in the test with GST-Aq-NF-kB, 6.25 z-score. The sequence also displayed a binding signal in the test with GST-Hu-p50 of 7.34 z-score.

Regarding “CCGATTAACATCAGGACGCCCCCTGATGTTAATCGGGTCTTGATTCGCTTGACGCTGCTG”, the binding signal with GST-Ap-NF-kB RHD was found to be 6.15 z-score; in test [1] it was 5.13 z-score; in test [2] it was 3.21 z-score; with GST-Co-NF-kB, 1.59 z-score; with GST-Dm-Relish it was 3.85 z-score; with GST-Aq-NF-kB, 7.57 z-score. Besides, the binding signal with GST-Hu-p50 is 4.71 z-score.

Regarding “CCGATTAACATCAAGGGGGGATGTGATGTTAATCGGGTCTTGATTCGCTTGACGCTGCTG”, the binding signal in the test with GST-Ap-NF-kB RHD was 5.69 z-score; in test [1] it was 4.01 z-score; in test [2] it was 5.38 z-score; in the test with GST-Co-NF-kB it was 4.75 z-score; with GST-Dm-Relish, 4.07 z-score; with GST-Aq-NF-kB, 4.34 z-score. Further, the binding signal in the test with GST-Hu-p50 came to 4.32 z-score.

Consider “CCGATTAACATCAAAATTCCCGCTGATGTTAATCGGGTCTTGATTCGCTTGACGCTGCTG”, for which the binding signal with GST-Ap-NF-kB RHD stood at 4.49 z-score; in test [1], 5.99 z-score; in test [2], 5.62 z-score; in the test with GST-Co-NF-kB it was 5.23 z-score; in the test with GST-Dm-Relish, 5.76 z-score; with GST-Aq-NF-kB, 5.51 z-score. The sequence further gave a binding signal with GST-Hu-p50 of 4.41 z-score.

Take “CCGATTAACATCATAATTCCCCATGATGTTAATCGGGTCTTGATTCGCTTGACGCTGCTG”: the binding signal amounted to 6.71 z-score with GST-Ap-NF-kB RHD; 8.63 z-score in test [1]; 8.94 z-score in test [2]; 6.68 z-score in the test with GST-Co-NF-kB; 4.84 z-score in the test with GST-Dm-Relish; 5.33 z-score in the test with GST-Aq-NF-kB. In the test with GST-Hu-p50, the binding signal was found to be 6.35 z-score.

Take “CCGATTAACATCAGAAAAACCCCTGATGTTAATCGGGTCTTGATTCGCTTGACGCTGCTG”: the binding signal in the test with GST-Ap-NF-kB RHD is 7.98 z-score; in test [1], 8.56 z-score; in test [2], 7.56 z-score; with GST-Co-NF-kB it was 2.03 z-score; in the test with GST-Dm-Relish, 9.4 z-score; in the test with GST-Aq-NF-kB, 7.67 z-score. Besides, the binding signal in the test with GST-Hu-p50 was determined as 7.6 z-score.

Turning to “CCGATTAACATCAAAGCATCCCCTGATGTTAATCGGGTCTTGATTCGCTTGACGCTGCTG”, the binding signal turned out to be 4.67 z-score with GST-Ap-NF-kB RHD; 5.06 z-score in test [1]; 6.87 z-score in test [2]; 3.43 z-score with GST-Co-NF-kB; 3.26 z-score with GST-Dm-Relish; 4.15 z-score in the test with GST-Aq-NF-kB. Besides, in the test with GST-Hu-p50, the binding signal is 4.58 z-score.
